# Out of some 360,000 compounds screened, about 11,000 (3.1%) were called active. Many of the other results were omitted from the sample, so actives are more common in it than they were. A number with no mark means an inactive call. No stated cut-off is given here; in the data, active means activity change below about -30%; inactive means the rest.
# Target: D(1A) dopamine receptor (Homo sapiens) (UniProt P21728)
# Experiment: Antagonist of Human D 1 Dopamine Receptor: qHTS
# Details: HEK293 TREx D1 cells, calcium flux, dopamine EC80; at 10 µM; stronger effect = lower value
# Procedure, shortened: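 Tetracycline-induced HEK293 T-REx cells with force-coupled D1 receptor were loaded with a no-wash calcium dye. Compound was added after a 10 s baseline and read kinetically for 180 s; EC80 dopamine was then added and calcium flux followed another 180 s.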
# On the % scale 0 is the no-effect control and ±100 the full control effect.
# D(1A) dopamine receptor (Homo sapiens), sequence (P21728 whole entry, looked up): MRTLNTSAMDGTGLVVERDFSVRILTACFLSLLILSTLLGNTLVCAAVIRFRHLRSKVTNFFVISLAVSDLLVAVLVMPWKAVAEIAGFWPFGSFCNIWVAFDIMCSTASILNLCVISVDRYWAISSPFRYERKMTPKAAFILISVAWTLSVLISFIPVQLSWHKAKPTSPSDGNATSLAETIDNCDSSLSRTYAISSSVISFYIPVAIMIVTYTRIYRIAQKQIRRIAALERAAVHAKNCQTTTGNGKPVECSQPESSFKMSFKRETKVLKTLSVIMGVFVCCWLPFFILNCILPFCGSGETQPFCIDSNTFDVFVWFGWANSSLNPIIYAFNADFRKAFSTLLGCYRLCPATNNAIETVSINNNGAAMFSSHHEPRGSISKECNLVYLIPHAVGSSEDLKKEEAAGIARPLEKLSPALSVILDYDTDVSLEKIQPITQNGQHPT
row,SMILES,"activity change, negative = inhibition"
1,O=C(Cc1ccc(S(=O)(=O)N2CCOCC2)s1)NCCC(c1ccccc1)c1ccccc1,2.72%
2,O=C(CCn1c(=O)[nH]c2ccccc2c1=O)NCCCN1CCN(c2cccc(Cl)c2)CC1,-49% (active)
3,Cc1nc2nc(SCC(=O)NC3CCC(C)CC3)nn2c(C)c1Cc1ccccc1Cl (stereo not given),-18.6%
4,O=C(Cc1ccc(Cl)cc1)Nc1ccc2nn(-c3ccc(Cl)cc3)nc2c1,-2.04%
5,CCCC(=O)Nc1cc2nn(-c3ccccc3)nc2cc1C,-6.53%
6,CC(C)(C)c1cc(C(=O)NN)n(Cc2ccc(Cl)cc2Cl)n1,-27.8%
7,CN(Cc1ccccc1)CC(O)COc1ccc(CNCc2cc3ccccc3s2)cc1 (stereo not given),-41.2% (active)
8,CCn1nc(C)cc1C(=O)N1CCCC(C(=O)c2cccc(OC)c2)C1 (stereo not given),0.174%
9,Cc1ccc(NC(=O)c2oc3ccc(S(=O)(=O)N4CCCCC4)cc3c2C)cc1Cl,0.571%
10,CN(CC(=O)Nc1ccc(F)cc1)C(=O)c1ccc(-c2ccc(Cl)cc2)o1,-13.8%
11,CCCCOc1ccc(Cn2c(=O)oc3ccc(C)cc32)cc1OC,-3.29%
12,Cc1cccc(C(=O)N2c3nc(-c4ccco4)nn3C3(CCCCC3)[C@@H]3CCCC[C@@H]32)c1,4.44%
13,O=C(O)c1cc(S(=O)(=O)N(Cc2ccccc2)c2cccc(C(F)(F)F)c2)ccc1Cl,3.45%
14,O=C(O)CCC(=O)N(Cc1ccccc1)Cc1ccccc1,-11.6%
15,COc1ccc(N2CCN(C(=O)CCSCc3ccccc3F)CC2)cc1,-20.6%
16,COc1ccc(NC(=O)Nc2ccc3nsnc3c2)cc1,-36.6% (active)
17,Cn1c(COc2ccccc2C(C)(C)C)nc2ccccc21,-65.7% (active)
18,Cc1ccc(NC(=O)c2nc(S(=O)(=O)Cc3cccc(C)c3)ncc2Cl)cc1,-29.3%
19,CCc1ccc(-n2nc(C)c3c(C)cc(=O)n(CC(=O)Nc4ccc(F)cc4C)c32)cc1,-6.21%
20,COc1ccc(C)cc1NC(=O)COCc1cc(-c2cccs2)on1,15%
21,CCOc1ccc(Br)cc1CSC(=N)N,2.93%
22,O=C(CSc1nccc(=O)[nH]1)Nc1ccc(N2CCOCC2)c(Cl)c1,-3.03%
23,Cc1ccc(S(=O)(=O)N2CCCC(C(=O)N3CCN(C)CC3)C2)cc1 (stereo not given),10.2%
24,O=S(=O)(NCCc1ccc(F)cc1)c1cccc2cccnc12,-44.7% (active)
25,CCOc1ccc(N(C)S(=O)(=O)c2cc(-c3cnc(C)o3)ccc2OC)cc1,-5.97%
26,N#Cc1nc(Nc2cccc(Cl)c2)nc(NC2CCCC2)n1,-6.69%
27,Cc1cccc(C(=O)NCCCN2CCCC2=O)c1,-31.5% (active)
28,CCN(CCCNC(=O)c1c(C)oc2ncn(CC(C)C)c(=O)c12)Cc1ccccc1,0.919%

row,SMILES,"activity change, negative = inhibition"
1,CCOC(=O)c1ccc(NC(=O)C2CC(=O)N(c3ccc4c(c3)OCCO4)C2)cc1 (stereo not given),6.91%
2,CCOc1ccc(N(Cc2ccccc2)C(=O)c2nc(S(C)(=O)=O)ncc2Cl)cc1,-4.67%
3,N/C(=N\S(=O)(=O)c1ccc(Cl)cc1)N1CCOCC1,-7.63%
4,O=C(COC(=O)c1cnc(Cl)c(Cl)c1)NCc1ccco1,-8.31%
5,O=C(Nc1ccccc1F)C(c1ccccc1)N1Cc2ccccc2C1=O (stereo not given),-0.199%
6,Cc1ccc(CSc2nc3ccsc3c(=O)n2CCC(C)C)cc1,13.8%
7,O=S(=O)(c1ccccc1)c1nc(-c2ccccc2)oc1NCCCN1CCOCC1,-15%
8,Fc1ccc(CN2CCc3nc(Nc4ccccc4)ncc3C2)cc1F,5.84%
9,COc1ccccc1CNC(=O)COc1ccc(C)nc1[N+](=O)[O-],4.17%
10,CCCc1nn2c(=O)cc(COC(=O)c3ccc(NC(=O)C(C)Oc4ccccc4)cc3)nc2s1 (stereo not given),3.83%
11,Cn1c(=O)c(=O)n(C)c2cc(S(=O)(=O)NCCN3CCN(c4ccccc4F)CC3)ccc21,-46.1% (active)
12,O=C(Nc1nc2ccc(S(=O)(=O)N3CCCC3)cc2s1)C1CCCO1 (stereo not given),-41.4% (active)
13,O=C(COc1ccc(Cl)cc1)NCCS(=O)(=O)N1CCN(c2ccc(F)cc2)CC1,-39.2% (active)
14,N#Cc1cccc(NC(=O)CN2CCCCCC2)c1,-7.3%
15,CCCCc1ccc(NC(=O)NCc2cccnc2)cc1,19%
16,O=C(CSc1ccc(-c2ccccc2)nn1)NCC1CCCO1 (stereo not given),5.37%
17,CC1=NN(C(=O)CCCc2ccccc2)C(O)(C(F)(F)F)C1 (stereo not given),-32.5% (active)
18,COc1ccc(N(CC(=O)NC2CCCCC2)S(=O)(=O)c2c(C)[nH]c(=O)[nH]c2=O)cc1,-34% (active)
19,CN(Cc1ccccc1)C(=O)c1ccc(COc2ccccc2)cc1,-60.8% (active)
20,O=C(CCS(=O)(=O)c1ccc2c(c1)NC(=O)CO2)Nc1cccc(C(F)(F)F)c1,1.28%
21,COc1ccc(CNC(=O)CC2Oc3ccc(C)cc3NC2=O)cc1 (stereo not given),14%
22,CCOC(=O)N1CCN(c2c(NCCN3CCN(c4ccccc4F)CC3)c(=O)c2=O)CC1,-21.9%
23,CCOC(=O)c1c(NC(=O)c2ccc(S(=O)(=O)N(C)CC3CCCO3)cc2)sc2c1CC(C)(C)NC2(C)C (stereo not given),-2.75%
24,O=C(CCn1ccc2cc(S(=O)(=O)N3CCCC3)ccc21)NCc1cccc(Cl)c1,11.5%
25,Cc1cc2nc(-c3ccc(NC(=O)c4cc5ccccc5o4)cc3)oc2cc1C,-20.5%
26,Cc1nn(CC(=O)O)c(=O)c2cc3cc(F)ccc3n12,16.8%
27,O=[N+]([O-])c1ccccc1Nc1ccc(O)cc1,5.4%
